The values that follow come from PubChem BioAssay AID1948 (National Center for Advancing Translational Sciences (NCATS), 2009).

The whole screen tested about 110,000 compounds, of which about 20 (0.02%) were called active. Another 2% or so got no clear call; they are omitted. This excerpt belongs to a sample that is enriched for actives. Unmarked numbers belong to inactive results. The call rests on the fitted dose curve; in most records, active means well fitted activation curve with a large enough effect; inconclusive means small, poorly fitted or top-dose-only effect; inactive means no such curve, though single readings can be large or run the other way.
Potency means the concentration at half of the fitted maximal effect.

This test in a line: qHTS Assay for Compounds that Induce Erasure of Genomic Imprints.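 On activity change, positive = activation: 0% = negative control wells on the plate.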 Conditions: mouse ES Peg3-LacZ reporter, beta-gal luminescence, 40 h; series mostly up to 10.9 µM; activity change, positive = activation: at the top concentration. An excerpt:
qHTS Assay for Compounds that Induce Erasure of Genomic Imprints NIH Chemical Genomics Center [NCGC] NIH Molecular Libraries Screening Centers Network [MLSCN] Assay Submitter (PI): JEFFRIES, SEAN, NCGC, University of Cambridge NCGC Peg3 Imprinting Assay Overview Genomic imprinting is the epigenetic process whereby genes are expressed in a parent of origin fashion. […] Unlike some forms of epigenetic silencing that can be overcome by overexpression of transcription factors, genomic imprinting stably represses the expression of one allele despite potentially high levels of expression from the other allele. […] During mouse embryonic day 11.5 imprints are erased in PGCs so that sex specific imprints can be reestablished during gametogenesis. Embryonic germ (EG) cells can be derived from developing PGCs at embryonic day 11.5 and these cells often lack genomic imprints. […] Embryonic stem (ES) cells are a cell type similar to EG cells in phenotype and transcriptional profile, yet ES cells maintain genomic imprints. This similarity between ES and EG cells prompted us to use ES cells to look for factors which could induce imprint erasure. To investigate the stability of genomic imprinting, ES cells were derived from mice with an insertion of a LacZ-Neomycin reporter construct in the Peg3 locus. Peg3 is an imprinted locus where gene expression is restricted to the paternal allele. […] Using LacZ expression we are able to monitor the state of the Peg3 imprint. In order to dissect the mechanisms involved in imprint erasure using a forward chemical genetics approach we developed a cell based phenotype assay using an endogenous silence imprinted locus. This assay utilizes maternally inherited Peg3LacZ-Neo ES cells by monitoring the LacZ expression from the normally silent Peg3 allele. To facilitate screening, high-density feeder-free ES cell culture has been optimized so that ES cells can be grown in 1536 for over four days without feeding or washes. The assay uses a luminescence based read out for LacZ activity and is a homogenous assay optimal for HTS.
NCGC Peg3 Imprinting Assay Protocol Summary ES cell lines were derived from blastocysts taken from Peg3LacZ-Neo x129 matings. Lines were sexed and genotyped for the Peg3LacZ-Neo allele. Female cells carrying the reporter allele were used in this study. Cells were derived on a layer of mouse embryonic fibroblasts and passaged multiple times before switching to feeder free culture. Cells were maintained feeder free on gelatin coated dishes in DMEM/F12 media supplemented with 15% FBS, 2mM L-glutamine, 100 units/ml penicillin, 100ug/ml streptomycin, 0.1mM MEM nonessential amino acids, 1mM sodium pyruvate, 0.1% sodium bicarbonate, 0.1mM 2-Mercaptoethanol, and 400 units/ml leukemia inhibitory factor (LIF) at 37C with 5% CO2. The assay was performed in 1536-well format. A single luminescence read was taken at the end of the assay and the data was normalized by plate to internal negative controls. Maximum efficacy and AC50 values were calculated from dose-response data using the standard Hill equation. 1536 well plates were filled with 0.5ul of 0.1% gelatin per well, spun down and incubated for at least 30 min at 37C. The ES cells were then trypsini Peg3 1536-well assay protocol: (1)Plate 0.5ul/well 0.1% gelatin in white tissue culture treated 1536-well plates, spin and incubate at 37C for at least 30 min. (2)Add 5ul/well (300 cells) of ES cell suspension from freshly trypsinized cells and incubate at 37C, 5% CO2 for 40 hours. (3)Add 5ul/well of freshly prepared BetaGlo solution and incubate at room temperature for 5 minutes. (4)Read luminescence on the ViewLux plate reader. Keywords Genomic Imprinting, Germ Cells, Embryonic Stem Cell, DNA Methylation, Peg3, qHTS, NIH roadmap, NCGC
(In qHTS, concentration-response curves come from the screen itself.)
As to `CCc1nnc(SCc2c(F)cccc2Cl)c2cc3sccc3n12`, the “activity change, positive = activation” value was 4.75%.

Turning to `CCCN(C(=O)Cn1cc(S(=O)(=O)N2CCN(c3ccccc3F)CC2)c2ccccc2c1=O)c1cccc(C)c1`, the “activity change, positive = activation” value was -16.3%.

As to `Cc1ccc(CN(C(=O)c2ccccc2[N+](=O)[O-])c2ccccn2)cc1`, the “activity change, positive = activation” value was -12.4%.

For the compound `COc1ccc(N2CCN(S(=O)(=O)c3ccc(-c4coc(C)n4)cc3)CC2)cc1`, the “activity change, positive = activation” value is -7.96%.

With `COc1ccccc1Nc1cc(C(=O)NCCCN(C)C2CCCCC2)c2ccccc2n1`, the “activity change, positive = activation” value was 21%.

For the compound `CC1CN(C(=O)N2CCC(C(=O)NCc3cccs3)CC2)c2ccccc2O1` (configuration not stated), the “activity change, positive = activation” value was -8.54%.

In the case of `O=C(NCCc1ccc(Cl)cc1)c1ccc2c(c1)N(Cc1ccc(F)cc1)C(=O)CS2`, the “activity change, positive = activation” value is -20.3%.

Regarding `COc1ccc(CNc2nc(-c3ccc(Cl)cc3)nn2C(=O)c2ccccc2)cc1`, the “activity change, positive = activation” value was -3.8%.

In the case of `COc1ccc(OCc2ccc(-c3nc(C#N)c(N4CCN(c5ccccc5)CC4)o3)o2)cc1`, the “activity change, positive = activation” value is -12.1%.

Take `CCSc1nnc(NC(=O)c2cc(=O)c3cc(C)c(C)cc3o2)s1`: the “activity change, positive = activation” value was -10.3%.

For the compound `Cc1cc(NS(=O)(=O)c2ccc(NC(=O)c3ccccc3C)cc2)nc(C)n1`, the “activity change, positive = activation” value was 20.1%.

For `O=S(=O)(c1ccc2nc(N3CCN(c4cccc(Cl)c4)CC3)ccc2c1)N1CCCCC1`, the “activity change, positive = activation” value was -6.86%.

With `CCc1ccc(S(=O)(=O)Nc2cc3c(C(=O)OCc4ccccc4)c(C)oc3c3ccccc23)cc1`, the “activity change, positive = activation” value was -22.6%.

As to `Cc1ccc(OCC(=O)Nc2ccc(Cl)c(-c3nc4ccccc4[nH]3)c2)cc1C`, the “activity change, positive = activation” value was -9.61%.

As to `CCCC(=O)Nc1cc2nn(-c3ccccc3)nc2cc1C`, the “activity change, positive = activation” value is -25.6%.

On to `Cc1ccccc1CNC(=O)CCc1cn(Cc2ccccc2C)c2ccccc12`, for which the “activity change, positive = activation” value is -11.9%.

Regarding `Cc1nc2cnc(Nc3ccccc3)nc2n(Cc2ccc(F)cc2)c1=O`, the Potency is 3.16 µM (active).

Turning to `CC(=O)Nc1cccc(NC(=O)CSc2nccn2Cc2ccc3c(c2)OCO3)c1`, the “activity change, positive = activation” value was -8.32%.

As for `Cc1cccc(NC(=O)c2cc(S(=O)(=O)N3CCC4(CC3)OCCO4)ccc2F)c1`, the “activity change, positive = activation” value was -21%.

`Cc1nc2cnc(Nc3ccccc3)nc2n(C[C@H]2CCCO2)c1=O`: the “activity change, positive = activation” value was -2.6% [at 60.7 µM].

In the case of `CSc1nc(=O)c2c(n1C)NC(=O)CC2c1ccccc1OC(C)C` (configuration not stated), the “activity change, positive = activation” value was -5.06%.

For `Fc1ccc(CSc2nc(NCc3ccccc3)c3ccccc3n2)cc1`, the “activity change, positive = activation” value is -6.21%.

In the case of `Cc1ccc(C(=O)NCCSc2c(C)[nH]c3ccccc23)cc1C`, the “activity change, positive = activation” value is -7.06%.

For `CCOC(=O)c1ccccc1NC(=O)c1nn(-c2ccc(OC)c(Cl)c2)c(=O)c2c1c1ccccc1n2C`, the “activity change, positive = activation” value was 22.8%.

As to `Cn1cc(S(=O)(=O)N2CCCCCC2)cc1C(=O)N1CCN(c2ccc(F)cc2)CC1`, the “activity change, positive = activation” value is -9.82%.

As to `CCOc1ccccc1NC(=O)CCn1cnnn1`, the “activity change, positive = activation” value was -3.05%.

Consider `CC(C)S(=O)(=O)c1oc(-c2ccc(F)cc2)nc1S(=O)(=O)c1ccc(F)cc1`, for which the “activity change, positive = activation” value is -38.1%.

Consider `CCSc1ncc(Cl)c(C(=O)Nc2c(C(=O)c3ccccc3)oc3ccccc23)n1`, for which the “activity change, positive = activation” value was -6.33%.

With `O=C(CSc1nc(Nc2ccc(F)c(F)c2)c2ccccc2n1)c1ccc(Cl)cc1`, the “activity change, positive = activation” value is -13%.

Regarding `Cc1cccc(CSc2nc3ccncc3n2Cc2ccc(C(=O)O)cc2)c1`, the “activity change, positive = activation” value is -11.1%.

As to `Cc1ccc(CN2C(=O)SC(Nc3ccccc3)C2=O)cc1` (configuration not stated), the “activity change, positive = activation” value was 3.26%.

On to `Cc1ccc(-c2cn3c(n2)sc2cc(C(=O)NCc4cccs4)ccc23)c(C)c1`, for which the “activity change, positive = activation” value was 5.34%.

As to `Cc1ccc(C)c(NC(=O)CSC2=Nc3ccccc3N=C(c3ccc(F)cc3)C2)c1`, the “activity change, positive = activation” value is -7.52%.

For `CCOc1ccccc1NC(=O)CCS(=O)(=O)c1cccc2nsnc12`, the “activity change, positive = activation” value is -4.98%.

For `Cc1c(-c2nsc(NC(=O)c3cccc(Cl)c3)n2)nnn1-c1ccccc1C(F)(F)F`, the “activity change, positive = activation” value was 11.8%.

In the case of `COC(=O)CN1C(=O)CSc2ccc(S(=O)(=O)Nc3cc(C)ccc3C)cc21`, the “activity change, positive = activation” value was 2.15%.

Consider `Cc1cccn2c(=O)c(C(=O)NC(C)c3ccccc3)cnc12` (configuration not stated), for which the “activity change, positive = activation” value was -15.7%.

With `Cc1ccc(C)c(N2CCN(C(c3ccccc3)c3nnc(-c4ccccc4)o3)CC2)c1` (configuration not stated), the “activity change, positive = activation” value was -8.5%.

Regarding `CCOC(=O)c1ccc(NC(=O)Cn2c(=O)n(-c3ccc(C)cc3)c(=O)c3c2cnn3C)cc1`, the “activity change, positive = activation” value was -10.8%.

On to `COc1ccc(CNc2nc(-c3ccc(Cl)cc3)nn2S(=O)(=O)c2ccc(C)cc2)cc1`, for which the “activity change, positive = activation” value is -11.7%.

Take `CCOc1ccc(OCC)c(NC(=O)c2cc(C)nc3c2c(C)nn3-c2cccc(Cl)c2C)c1`: the “activity change, positive = activation” value is 8.2%.

For the compound `CCc1ccc(NC(=O)c2sc3nc4c(cc3c2N)CN(CC)CC4)cc1`, the “activity change, positive = activation” value was -5.27%.

As to `O=C(c1cccs1)c1cn(CCOc2ccc(Cl)cc2)c2ccccc12`, the “activity change, positive = activation” value is -14.8%.

Consider `CCOCCCn1c(SCC(=O)Nc2ccc(CC)cc2)nc2ccccc2c1=O`, for which the “activity change, positive = activation” value is -2.25%.

As for `CN(Cc1ccccc1)S(=O)(=O)c1ccc(F)c(C(=O)Nc2cccc(Cl)c2Cl)c1`, the “activity change, positive = activation” value is -33.7%.

Turning to `O=C(CSc1nc(=O)n(Cc2cccnc2)c2c1CCC2)Nc1ccc(F)cc1F`, the “activity change, positive = activation” value is 19.5%.

For the compound `Cc1nn(-c2ccc(F)cc2)c(-n2cccc2)c1C(=O)N1CCN(c2ccccc2)CC1`, the “activity change, positive = activation” value is -3.32%.

For `COc1cccc(-c2nnc3n(CCc4ccccc4)c(=O)c4ccccc4n23)c1O`, the “activity change, positive = activation” value was -1.81%.

As for `COc1ccc(OC)c(NC(=O)/C=C/c2ccc(C)o2)c1`, the “activity change, positive = activation” value is 7.39%.

Take `COc1cccc(CNCCSc2nnnn2C)c1OCc1ccccc1Cl`: the “activity change, positive = activation” value was -19.5%.

For the compound `OC[C@H]1O[C@@H](n2cnc3c(NC4CCCC4)ncnc32)[C@H](O)[C@H]1O`, the “activity change, positive = activation” value was -11.3% [at 60.7 µM].

On to `CCC(=O)N1CCc2cc(S(=O)(=O)NC(C(=O)Nc3ccc(C(C)=O)cc3)C(C)C)ccc21` (configuration not stated), for which the “activity change, positive = activation” value was -8.36%.

With `CCN(CC)CCNC(=O)Cn1ncc2c3ccccc3n(Cc3ccccc3C)c2c1=O`, the “activity change, positive = activation” value is -5.94%.

As for `CC(=O)Nc1ccc(S(=O)(=O)NCC2CCC(C(=O)NCCc3ccccc3)CC2)cc1` (configuration not stated), the “activity change, positive = activation” value was -11%.

For `Cc1ccc(C(=O)COC(=O)C(Cc2c[nH]c3ccccc23)NC(=O)c2ccc(Br)cc2)cc1` (configuration not stated), the “activity change, positive = activation” value is -23.6%.

For `CCC(=O)N1CCc2cc(Br)cc(S(=O)(=O)CCC(=O)NCCc3ccc(OC)c(OC)c3)c21`, the “activity change, positive = activation” value is 5.01%.

With `Cc1ccccc1NC(=O)Cn1c(=O)n(CCCCC(=O)NCc2ccccc2Cl)c(=O)c2ccccc21`, the “activity change, positive = activation” value is -1.68%.

For `Cn1nnnc1SCCCNCc1cccc(OCc2ccc(Cl)cc2)c1`, the “activity change, positive = activation” value was -17.5%.

As to `COc1ccc(C(=O)c2oc3ccccc3c2NC(=O)COc2cccc(C)c2)cc1`, the “activity change, positive = activation” value is -16.2%.

As for `CCOc1ccc(CNC(=O)c2ccc(CS(=O)c3ccccc3)o2)cc1` (configuration not stated), the “activity change, positive = activation” value is -14.1%.

As to `COc1ccc(NC(=O)CSc2nnc(-c3nnn(-c4ccc(F)cc4)c3C)o2)cc1`, the “activity change, positive = activation” value was -10.1%.

For the compound `Cc1ccc(C)c(N2CCN(C(=O)Cn3ncc4c(=O)oc5ccc(C)cc5c43)CC2)c1`, the “activity change, positive = activation” value was -13.6%.
